PubChem BioAssay (EPA / NIEHS)
Records with an inconclusive call do not appear. Activity calls are given as the source filed them. How the source made its calls: active means hit-call score of the fitted dose curve at least 0.9, where 1 is the maximum; inconclusive means response in the unintended direction; inactive means score below 0.9.

Test: Tanguay_ZF_120hpf_SNOU_legacy: (Legacy) Oregon State University Tanguay Lab 120 Hour Post-fertilization zebrafish Assay for Snout Malformation (AID 2283637)
Outline: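 Binary snout-malformation call at 120 hpf in wild-type 5D embryos, chorion removed by pronase, under static exposure from 6 hpf at 28C (0.64% DMSO). Embryos dying by 24 or 120 hpf excluded.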

| SMILES | outcome |
| --- | --- |
| O=S(=O)(O)C(F)(F)C(F)(F)C(F)(F)C(F)(F)C(F)(F)C(F)(F)F | inactive |
| C=CC(N)=O | inactive |
| Cc1cccc(C)c1N | inactive |
| N#Cc1ccc(N(CC(N)=O)CC(F)(F)F)cc1C(F)(F)F | inactive |
| CC#Cc1cc(C)nc(Nc2ccccc2)n1 | inactive |
| CCCCCCOC(=O)c1ccccc1C(=O)OCCCCCC | inactive |
| ClC1=C(Cl)[C@]2(Cl)[C@@H]3[C@@H]4C[C@@H]([C@H]5O[C@@H]45)[C@@H]3[C@@]1(Cl)C2(Cl)Cl | inactive |
| CCOCCOC(C)=O | inactive |
| CCCCCCCCCc1ccc(O)cc1 | inactive |
